The values that follow come from ChEMBL document CHEMBL4513216, “Probing the Open Global Health Chemical Diversity Library for Multistage-Active Starting Points for Next-Generation Antimalarials” (ACS Infect Dis, 2020).

SMILES strings stand for the structures. In all, about 69,000 compounds went through this assay and about 8,600 (12%) showed an effect of 50% or more. The full list was thinned out, with strong results kept by preference.

The assay has as its system Plasmodium berghei. Nature of the assay: Screen against P. berghei liver stage (PbLuc), transformed with Luciferase, at 10uM. To be noted: tested at 10 uM. It is filed as functional, HepG2.
As to `COc1ccc(S(=O)(=O)NC(=O)C(C)OC)c(OC)c1` (stereo not drawn), the INHIBITION was found to be 33%. Consider `CN(C)CCOCc1nnc2n1CCN(Cc1cccs1)CC2`, for which the INHIBITION is recorded as -35%.

With `CCn1c(C)nnc1CN(C)C1CCN(Cc2nnc(C3CC3)o2)C1` (stereo not drawn), the INHIBITION is on record as 36.1%. For the molecule `COCCn1cc2c(n1)C(CNCc1ccco1)OCC2` (stereo not drawn), the INHIBITION stood at -11.5%. For `COCCn1cc2c(n1)C(CNCc1nccs1)OCC2` (stereo not drawn), the INHIBITION amounted to 26.3%. The figure for `CNC(=O)[C@@H](c1ccccc1OC)N1CCC[C@H]1C(=O)N1CCC1` is -37.8%.

With `CN(C)C(=O)CNC(=O)c1cc2ccccc2nc1N1CCCC1`, the INHIBITION turned out to be 42.3%. On to `COc1cccc(CN2CC[C@H]3[C@@H](C2)[C@H](c2ccsc2)CN3C(C)=O)c1`, for which the INHIBITION was 61.9%. Take `OC(CN1CCN(Cc2ccc(F)cc2)CC1)C1CC1` (stereo not drawn): the INHIBITION was -0.113%. For the molecule `CCN1CCC2(CCC1=O)CN(c1ccnc(SC)n1)CCN2C` (stereo not drawn), the INHIBITION was 8.57%. As for `CN1CC(=O)N(c2cnn(C)c2)CC12CCN(Cc1ccccc1)C2` (stereo not drawn), the INHIBITION was found to be 21.8%.

On to `COCCNC(=O)c1ccc(NCc2csc(C)n2)cc1Cl`, for which the INHIBITION is 16%. Consider `CC(C)Nc1nc2c(cc1C(=O)O)CCN(Cc1ccsc1)CC2`, for which the INHIBITION is 21.4%. With `CN(Cc1cccnc1)[C@@H]1CN(C(=O)c2ccno2)[C@@H]2CCCO[C@H]12`, the INHIBITION is 50.3%. For `c1csc(CN2CCc3nc(N4CCOCC4)nc(NC4CC4)c3C2)n1`, the INHIBITION is 57.1%. In the case of `Cc1cc(CN(CCO)c2ccc(Br)cc2)on1`, the INHIBITION stood at 13.8%.

On to `Cc1ncc(CN2CCN(C(=O)C3CCC3)[C@@H]3CS(=O)(=O)C[C@@H]32)cn1`, for which the INHIBITION is given as 14.8%.

With `Cc1nc2c(C)cccc2cc1C(=O)N1CCC2(CCNCC2)CC1`, the INHIBITION is given as 47.7%.

Regarding `Cc1ccc(CNC(=O)Cn2c(=O)c3cccnc3n2C)cc1F`, the INHIBITION turned out to be 47.2%. In the case of `CC(O)CC(C)(C)CNS(=O)(=O)c1cccc(Cl)c1C#N` (stereo not drawn), the INHIBITION was 53.5%. Take `CN(Cc1cncnc1)[C@H]1CN(C(=O)c2ccco2)[C@@H]2CCCO[C@@H]21`: the INHIBITION came to -35.8%. With `CCCS(=O)(=O)N1CCC2(CN(c3ccccc3)C(=O)CN2C)C1` (stereo not drawn), the INHIBITION was 41.2%.

`Cc1ccc(CN2CCC3(CC2)CN(c2ccccc2)C(=O)CO3)o1`: the INHIBITION came out at 68.4%. `COc1ccc(C(=O)NC2CC2)c(OC2CCN(C3CCC3)CC2)c1`: the INHIBITION was 29.4%.

On to `Cc1ccc(C)c(-n2cc(CN3CCOCC3)c(-c3ccccc3)n2)c1`, for which the INHIBITION was found to be 33.4%. Consider `Cc1cc(C)nc(C2(C)CCCN2CCO)n1` (stereo not drawn), for which the INHIBITION was -4.6%. For `OCCc1ncnn1Cc1cccc(Cl)c1`, the INHIBITION is 0.426%. With `Cc1ncccc1NC(=O)[C@@H]1C[C@@H]2CCN(Cc3cccs3)C[C@H]2O1`, the INHIBITION is on record as 8.93%. Then `CC(C)OCCCNC(=O)CN1CCN(c2nccs2)CC1`, with -20.5%; and `COCCN1CCc2c(c(COc3cccnc3)nn2C)C1`, with -4.08%. Consider `Cc1cc(C(=O)N(C)Cc2cccs2)nc(N2CCCCC2)n1`, for which the INHIBITION is on record as 52.4%.

As for `CN(C)C(=O)CN(C)C(=O)c1cnc(Cc2ccc(F)cc2)s1`, the INHIBITION was 2.37%. As for `CCCNC(=O)[C@@H]1CCCN1[C@@H](C(=O)NC)C1CC1`, the INHIBITION is recorded as -20.8%. For `CSCc1nc(CCNC(=O)C(N)c2c(C)n[nH]c2C)cs1` (stereo not drawn), the INHIBITION is recorded as 21.2%. For the molecule `Cc1nnc2n1CCN(Cc1csc(-c3ncccn3)n1)C2`, the INHIBITION is recorded as 26.4%. Then `c1ccc(-c2nc3c(c(NCCn4ccnn4)n2)CCNCC3)nc1`, with -3.01%; and `O=C(O)c1ccn(-c2cccc(NC(=O)c3ccccc3Cl)c2)n1`, with 52.6%. On to `CN(C)c1ccc(CNC2(c3ccc(F)cc3)CCOCC2)cc1F`, for which the INHIBITION was 55.6%. Consider `Fc1ccc(OCC2CCCO2)c(NCc2noc(C3CC3)n2)c1` (stereo not drawn), for which the INHIBITION is 35.5%. On to `c1cncc(-n2cnnc2CCCN2CCOCC2)c1`, for which the INHIBITION worked out at 3.69%. Turning to `Cc1cc(C(=O)Nc2nc3c(s2)CN(S(=O)(=O)C2CC2)CC3)c(C)o1`, the INHIBITION amounted to -59.6%. Take `CS(=O)(=O)N[C@@H]1CCN(Cc2cccnc2)[C@H]1Cc1cccnc1`: the INHIBITION is on record as 45.1%. For the molecule `Cc1nn(C)c(N(C)C)c1CNCCCNS(C)(=O)=O`, the INHIBITION turned out to be -66.8%. Then `COC(=O)C1CCCN1C(=O)c1cc(CC(C)C)no1` (stereo not drawn), with -4.51%.

With `Cc1noc(C)c1CN1CC[C@H](OCC2CC2)[C@@H](Cc2ccccc2)C1`, the INHIBITION amounted to 53.2%. Then `CNS(=O)(=O)CC(=O)N(C1CC1)C1Cc2ccccc2C1`, with 32%. For the molecule `Cc1nc(CCCNC(=O)c2c(F)cc(F)cc2F)n[nH]1`, the INHIBITION came out at 33.7%. Then `COc1ccc(CNCc2ccc(N3CCCCC3)nc2)cc1OC`, with 52.7%. `Cc1n[nH]c(C)c1C1COCCN1C(=O)c1n[nH]c2ccccc12` (stereo not drawn): the INHIBITION worked out at -2.25%. With `CC(C)c1nccc(CN2CCCC(O)(CN3CCCC3)C2)n1` (stereo not drawn), the INHIBITION is 62%. Consider `O=c1[nH]c(N2CCCCC2)nc2nccc(-c3ccc4c(c3)OCO4)c12`, for which the INHIBITION was determined as -5.59%. As to `Cc1cc(=O)n(CC(=O)NC2CCCCC2)c2ccccc12`, the INHIBITION came to 70.1%. On to `Fc1cccc(Cl)c1Cn1ncnc1CSCCN1CCCC1`, for which the INHIBITION is recorded as 39.9%.
